The entries come from a sample that favours the strongest signals as a whole.
What was measured:
Assay in all cases: glycan array binding signal (z-score within array); higher = stronger binding
Settings in all cases: glycan notation: IUPAC condensed, linker removed
Fuc(a1-2)Gal(b1-4)Glc6S = target: Fuc(a1-2)Gal(b1-4)Glc6S
Outline: (§1)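 Glycan array data were curated from 3228 arrays in the Consortium for Functional Glycomics database and kept only where the protein sequence was available. Glycan names were converted to IUPAC-condensed notation, and columns mapping to the same glycan were averaged. The binding signal is a within-array Z-score, averaged across arrays of the same protein sequence at different concentrations or buffers and across linkers. Negative Z-scores can be read as non-binding.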

[1] = target: Fuc(a1-2)Gal3S(b1-4)GlcNAc
Outline: as §1

[2] = target: Fuc(a1-2)Gal6S(b1-4)Glc6S
Outline: as §1

[3] = target: Fuc(a1-2)[Gal(a1-3)]Gal(b1-4)GlcNAc(b1-3)[Fuc(a1-2)[Gal(a1-3)]Gal(b1-4)GlcNAc(b1-6)]GalNAc
Outline: as §1

[4] = target: Fuc(a1-3)[Gal(b1-4)]GlcNAc(b1-3)Gal(b1-4)[Fuc(a1-3)]GlcNAc(b1-3)Gal(b1-4)[Fuc(a1-3)]GlcNAc
Outline: as §1

[5] = target: Fuc(a1-3)[Gal3S(b1-4)]GlcNAc6S
Outline: as §1

Fuc(a1-4)GlcNAc = target: Fuc(a1-4)GlcNAc
Outline: as §1

Gal(a1-3)Gal(b1-3)GlcNAc = target: Gal(a1-3)Gal(b1-3)GlcNAc
Outline: as §1

[6] = target: Gal(a1-3)Gal(b1-3)[Fuc(a1-4)]GlcNAc(b1-2)Man(a1-3)[Gal(a1-3)Gal(b1-3)[Fuc(a1-4)]GlcNAc(b1-2)Man(a1-6)]Man(b1-4)GlcNAc(b1-4)GlcNAc
Outline: as §1

[7] = target: Gal(a1-3)Gal(b1-4)[Fuc(a1-3)]GlcNAc(b1-2)Man(a1-3)[Gal(a1-3)Gal(b1-4)[Fuc(a1-3)]GlcNAc(b1-2)Man(a1-6)]Man(b1-4)GlcNAc(b1-4)GlcNAc
Outline: as §1

[8] = target: Gal(a1-3)[Gal(a1-4)]Gal(b1-4)GlcNAc
Outline: as §1

[9] = target: Gal(b1-3)GalNAc(b1-3)Gal(a1-4)Gal(b1-4)Glc
Outline: as §1

[10] = target: Gal(b1-3)GlcNAc(b1-3)Gal(b1-3)GlcNAc
Outline: as §1

[11] = target: Gal(b1-3)GlcNAc(b1-3)Gal(b1-4)GlcNAc(b1-2)Man(a1-3)[Gal(b1-3)GlcNAc(b1-3)Gal(b1-4)GlcNAc(b1-2)Man(a1-6)]Man(b1-4)GlcNAc(b1-4)GlcNAc
Outline: as §1

[12] = target: Gal(b1-3)GlcNAc(b1-3)Gal(b1-4)GlcNAc(b1-6)[Gal(b1-3)GlcNAc(b1-3)]Gal(b1-4)Glc
Outline: as §1

[13] = target: Gal(b1-3)GlcNAc(b1-6)[Gal(b1-3)]GalNAc
Outline: as §1

[14] = target: Gal(b1-3)[Fuc(a1-4)]GlcNAc(b1-2)Man(a1-3)[Gal(b1-3)[Fuc(a1-4)]GlcNAc(b1-2)Man(a1-6)]Man(b1-4)GlcNAc(b1-4)[Fuc(a1-6)]GlcNAc
Outline: as §1

[15] = target: Gal(b1-4)GlcNAc(b1-2)Man(a1-6)[Man(a1-3)]Man(b1-4)GlcNAc(b1-4)GlcNAc
Outline: as §1

[16] = target: Gal(b1-4)GlcNAc(b1-3)Gal(b1-4)GlcNAc(b1-2)Man(a1-3)[Gal(b1-4)GlcNAc(b1-3)Gal(b1-4)GlcNAc(b1-2)Man(a1-6)]Man(b1-4)GlcNAc(b1-4)GlcNAc
Outline: as §1

[17] = target: Gal(b1-4)GlcNAc(b1-3)Gal(b1-4)GlcNAc(b1-2)[Gal(b1-4)GlcNAc(b1-3)Gal(b1-4)GlcNAc(b1-6)]Man(a1-6)[Gal(b1-4)GlcNAc(b1-3)Gal(b1-4)GlcNAc(b1-2)Man(a1-3)]Man(b1-4)GlcNAc(b1-4)[Fuc(a1-6)]GlcNAc
Outline: as §1

[18] = target: Gal(b1-4)GlcNAc(b1-3)Gal(b1-4)[Fuc(a1-3)]GlcNAc(b1-3)Gal(b1-4)[Fuc(a1-3)]GlcNAc
Outline: as §1

[19] = target: Gal(b1-4)GlcNAc(b1-3)[GlcNAc(b1-6)]Gal(b1-4)GlcNAc
Outline: as §1

[20] = target: Gal(b1-4)GlcNAc(b1-6)Gal(b1-4)GlcNAc
Outline: as §1

[21] = target: Gal(b1-4)GlcNAc(b1-6)[Gal(b1-3)]GalNAc
Outline: as §1

Gal3S(b1-3)GlcNAc = target: Gal3S(b1-3)GlcNAc
Outline: as §1

[22] = target: Gal3S(b1-4)[Fuc(a1-3)]Glc6S
Outline: as §1

GalNAc(a1-3)Gal = target: GalNAc(a1-3)Gal
Outline: as §1

GalNAc(b1-3)GlcNAc = target: GalNAc(b1-3)GlcNAc
Outline: as §1

GalNAc(b1-4)GlcNAc = target: GalNAc(b1-4)GlcNAc
Outline: as §1

GalNAc6S(b1-4)GlcNAc = target: GalNAc6S(b1-4)GlcNAc
Outline: as §1

B1: Thrombomodulin (Mus musculus) (protein)
chain: ALAKLQPTGSQCVEHECFALFQGPATFLDASQACQRLQGHLMTVRSSVAADVISLLLSQSSMDLGPWIGLQLPQGCDDPVHLGPLRGFQWVTGDNHTSYSRWARPNDQTAPLCGPLCVTVSTATEAAPGEPAWEEKPCETETQGFLCEFYFTASC
glycan array binding signal (z-score) (Fuc(a1-2)Gal(b1-4)Glc6S): 0.107 | glycan array binding signal (z-score) [1]: -0.236 | glycan array binding signal (z-score) [2]: -0.056 | glycan array binding signal (z-score) [3]: 5.4 | glycan array binding signal (z-score) [4]: -0.183 | glycan array binding signal (z-score) [5]: -0.172 | glycan array binding signal (z-score) (Fuc(a1-4)GlcNAc): 3.52 | glycan array binding signal (z-score) (Gal(a1-3)Gal(b1-3)GlcNAc): 4.59 | glycan array binding signal (z-score) [6]: 0.179 | glycan array binding signal (z-score) [7]: 0.955 | glycan array binding signal (z-score) [8]: 0.213 | glycan array binding signal (z-score) [9]: -0.277 | glycan array binding signal (z-score) [10]: 0.083 | glycan array binding signal (z-score) [11]: -0.022 | glycan array binding signal (z-score) [12]: 0.148 | glycan array binding signal (z-score) [13]: -0.267 | glycan array binding signal (z-score) [14]: 0.595 | glycan array binding signal (z-score) [15]: 0.088 | glycan array binding signal (z-score) [16]: 1.25 | glycan array binding signal (z-score) [17]: 0.053 | glycan array binding signal (z-score) [18]: 0.126 | glycan array binding signal (z-score) [19]: -0.029 | glycan array binding signal (z-score) [20]: -0.219 | glycan array binding signal (z-score) [21]: -0.326 | glycan array binding signal (z-score) (Gal3S(b1-3)GlcNAc): -0.007 | glycan array binding signal (z-score) [22]: 0.12 | glycan array binding signal (z-score) (GalNAc(a1-3)Gal): 0.15 | glycan array binding signal (z-score) (GalNAc(b1-3)GlcNAc): -0.37 | glycan array binding signal (z-score) (GalNAc(b1-4)GlcNAc): 0.33 | glycan array binding signal (z-score) (GalNAc6S(b1-4)GlcNAc): -0.071

Source: the supplement of paper PMC8728848
